Laboratory results from PubChem BioAssay AID1159580 (chemical genetic matrix, 2015).
In all, about 5,500 compounds went through this assay and about 2,000 (36%) were called active. Not shown: some 18% with an inconclusive outcome. Rule as the data show it: active = normalized growth mostly below about 0.91 (no sharp cut-off); inconclusive = no clear call, values can overlap the other calls; inactive = mostly above about 0.92. Some of the results follow.

Assay: chemical genetic growth profiling, strain panel (AID 1159580);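 also: tested at 20 µM; growth read once vehicle control cultures reached saturation at 30 °C; 1 = growth at the plate median or of vehicle wells; lower values mean less growth of the strain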
Details: S. cerevisiae deletion strains, growth OD
[1] = locus YDR150W, strain NUM1, stronger effect = lower value
[2] = locus YGR078C, strain PAC10, stronger effect = lower value
[3] = locus YJR075W, strain HOC1, stronger effect = lower value
[4] = locus YMR263W, strain SAP30, stronger effect = lower value

Measured: normalized growth

OC[C@H]1O[C@@H](n2cnc3c(NCCc4ccccc4)ncnc32)C(O)[C@H]1O (some centres undefined)
inactive: locus YAL040C, strain CLN3, stronger effect = lower value 0.979 | locus YCL061C, strain MRC1 (second series), stronger effect = lower value 0.999 | [1] 0.993 | locus YDR363W, strain ESC2, stronger effect = lower value 0.954 | locus YER002W, strain NOP16, stronger effect = lower value 1.02 | [2] 0.996 | [3] 0.993 | [4] 0.998 | locus YMR307W, strain GAS1, stronger effect = lower value 0.997 | locus YNL128W, strain TEP1, stronger effect = lower value 0.989 | locus YNL175C, strain NOP13, stronger effect = lower value 0.991 | locus YNL197C, strain WHI3, stronger effect = lower value 0.991 | locus YNL224C, strain SQS1, stronger effect = lower value 1.01 | locus YOR083W, strain WHI5 (second series), stronger effect = lower value 0.997

Cc1cc(C)c(I)c(C)c1
inactive: locus YAL013W, strain DEP1, stronger effect = lower value 1 | locus YBR229C, strain ROT2, stronger effect = lower value 1.02 | locus YDL101C, strain DUN1, stronger effect = lower value 0.987 | [1] 0.984 | locus YEL061C, strain CIN8, stronger effect = lower value 1.05 | [2] 0.995 | locus YHR030C, strain SLT2, stronger effect = lower value 1.12 | locus YHR087W, strain rtc3, stronger effect = lower value 1.09 | locus YJR043C, strain POL32, stronger effect = lower value 1.01 | [3] 1.02 | locus YKL190W, strain CNB1, stronger effect = lower value 0.99 | locus YLR039C, strain RIC1, stronger effect = lower value 1.05 | locus YLR058C, strain SHM2 (second series), stronger effect = lower value 1.02 | locus YLR085C, strain ARP6, stronger effect = lower value 1.01 | locus YLR262C, strain YPT6, stronger effect = lower value 1.05 | locus YML094W, strain GIM5, stronger effect = lower value 1.02 | locus YMR219W, strain ESC1, stronger effect = lower value 1.01 | [4] 1.02 | locus YNL153C, strain GIM3, stronger effect = lower value 0.999 | locus YNL298W, strain CLA4 (second series), stronger effect = lower value 1.04 | locus YNL322C, strain KRE1, stronger effect = lower value 1 | locus YNR030W, strain Alg12, stronger effect = lower value 1.03 | locus YPL055C, strain LGE1, stronger effect = lower value 1.02 | locus YPL241C, strain CIN2, stronger effect = lower value 1.02 | locus YPR135W, strain CTF4, stronger effect = lower value 0.963
